Laboratory results as given in PubChem BioAssay (NCI).
This is part of a sample that, as a whole, favours compounds with a hit. Of some 83,000 tested, about 20% had one in any assay.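 Note: values are percent growth. 100 is the growth of untreated cells, values between 100 and 0 indicate rising inhibition; between -100 and 0 indicates cell death.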 Activity calls are given as the source filed them.

system: OVCAR-8 ovarian; test: NCI-60 one-dose screen, 48 h (100 = growth as untreated, 0 = no growth, -100 = all killed); details: 10 µM unless noted
Experimental: Growth inhibition of the OVCAR-8 human tumor cell line is measured as a screen for anti-cancer activity. Cells are grown in 96 well plates and exposed to the test compound for 48 hours. Compounds are tested at a single concentration, which is 10^-5 M for most compounds. The reported endpoint is percent growth (GI% or GIPRCNT), where numbers from 0 - 100% represent growth inhibition, and numbers from -100% - 0 represent cell death. For example, a value of 40 represents 60% growth inhibition. A value of 0 means no net growth occurred over the course of the experiment. A value of -40 indicates 40% of cells at the beginning of the experiment died by the end of the experiment. A value of -100 means all cells are dead at the end of the experiment.
NCI-60 Human Tumor Cell Lines Screen was performed using the standard one-dose NCI protocol, which is described in more detail at https://dtp.cancer.gov/discovery_development/nci-60/default.htm.
Compounds with GIPRCNT values below 10 were considered active. Activity score was based on GIPRCNT using the following formula: […]
Score is 0 for GIPRCNT values of 100 or above, 50 for GIPRCNT values of 0, and 100 for GIPRCNT values of -100.

Row | SMILES | growth
1 | O=C(NOC[C@H](O)CO)c1ccc(F)c(F)c1Nc1ccc(I)cc1F | 43.5% (inactive)
2 | COc1cnc2c(c1)C(=O)c1c-2n(CCCn2ccnc2)c(=O)c2cc(Cl)ccc12 | 17.4% (inactive)
3 | Cn1ncc(Cl)c1-c1cc(C(=O)N[C@H](CN)Cc2cccc(F)c2)sc1Cl | 15.5% (inactive)
4 | Cc1cc2c(-c3nc4ccccn4c3NC3CCCCC3)c(O)c(O)cc2c(O)c1-c1c(C)cc2c(-c3nc4ccccn4c3NC3CCCCC3)c(O)c(O)cc2c1O | 34.4% (inactive)
5 | COc1cc2c(cc1OCCCCCN1CCN(c3ncnc4ccccc34)CC1)N=CC1CCCN1C2=O (stereo not given) | 1.28% (active)
6 | CCN(CC)CCNc1ccc(N=Nc2cnc3ccccc3c2)c2ccccc12 | -90.1% (active)
7 | C=CC(=O)Nc1cc2c(Nc3ccc(F)c(Cl)c3)ncnc2cc1C#CC(C)(C)N1CCN(C)CC1 | -73.5% (active)
8 | COc1cc2c(Oc3ccc(NC(=O)C4(C(=O)Nc5ccc(F)cc5)CC4)cc3F)ccnc2cc1OCCCN1CCOCC1 | 26.8% (inactive)
9 | COc1cccc2cc(-c3nc(C4CCC(C(=O)O)CC4)n4ncnc(N)c34)[nH]c12 (stereo not given) | 1.18% (active)
10 | CN1CCN(c2nc(NCCNc3ccnc4cc(Cl)ccc34)c3ccccc3n2)CC1 | 12.4% (inactive)
11 | O=C(Cc1ccc(/C=C/C(=O)c2ncc[nH]2)cc1)Nc1ccc(S(F)(F)(F)(F)F)cc1 | 88.2% (inactive)
12 | C=CC[n+]1c(/C=C/C=C2\N(C)c3ccccc3C2(C)C)sc2ccc(OC)cc21 | 12.2% (inactive)
13 | COc1cc(N2CCC(N3CCN(C)CC3)CC2)ccc1Nc1ncnc(Nc2ccccc2S(=O)(=O)C(C)C)n1 | 99.3% (inactive)
14 | CCc1nc2cc(F)c(/C=C/C(=O)NO)cc2c(=O)n1CCc1ccccc1 | 11.6% (inactive)
15 | COc1ccc(C(=O)N2c3ccccc3Sc3ccccc32)c(F)c1 | 32.3% (inactive)
16 | COC[C@@H](C)n1c(C2CCOCC2)nc2c1C1C=C(OC)C(c3c(C)noc3C)=CC1N=C2 (stereo not given in full) | 57.1% (inactive)
17 | Cn1cnc(-c2cc3nccc(Oc4ccc(NC(=S)NC(=O)Cc5ccccc5)cc4F)c3s2)c1 | 75.9% (inactive)
18 | CN1CCN(CCOc2cc(OC3CCOCC3)c3c(Nc4c(Cl)ccc5c4OCO5)ncnc3c2)CC1 | 55.6% (inactive)
19 | COc1cc(OC)c(C(=O)/C=C/c2cc3c(cc2OCc2ccccc2)OC(C)(C)CC3)cc1CC=C(C)C | 1.96% (active)
20 | Oc1ccc(C(c2ccc(O)cc2)C(Cl)(Cl)Cl)cc1 | 103% (inactive)

Row | SMILES | growth
21 | CC(C)(C)c1nc(-c2cccc(NS(=O)(=O)c3c(F)cccc3F)c2F)c(-c2ccnc(N)n2)s1 | 94.7% (inactive)
22 | CN1CCN(CC(=O)Nc2ccc(-c3nc4ccccc4s3)cc2)CC1 | 91.3% (inactive)
23 | N#CC1(C#N)C(c2cccs2)NC(c2cccs2)C1(C#N)C#N (stereo not given) | 101% (inactive)
24 | C=C1CC[C@@H]2[C@](C)(COC(C)=O)[C@H](OC(C)=O)CC[C@@]2(C)[C@@H]1C/C=C1/C(=O)OC[C@H]1OC(C)=O | 27.1% (inactive)
25 | CS(=O)(=O)N1CCN(Cc2cc3nc(-c4cccc5[nH]ncc45)nc(N4CCOCC4)c3s2)CC1 | 27% (inactive)
26 | N#Cc1c(NC(=O)c2cccs2)[n+]([O-])c2ccc(F)cc2[n+]1[O-] | 95.6% (inactive)
27 | CC/C(=C(\c1ccc(OCCN2CCCCCCC2)cc1)c1ccc(OC(=O)C2CCCCC2)cc1)c1ccc(Cl)cc1 | 100% (inactive)
28 | O=C(O)c1ccc2c(c1)nc(Nc1cccc(Cl)c1)c1ccncc12 | 5.65% (active)
29 | CC(C)(C)OC(=O)N1CCC(O)[C@@H](O[Si](c2ccccc2)(c2ccccc2)C(C)(C)C)[C@H]1/C=C/c1ccccc1 (stereo not given in full) | 59.5% (inactive)
30 | C/C(=N\NC(=O)Cn1c(-c2ccc(S(C)(=O)=O)cc2)nc2ccccc21)c1ccc(Cl)cc1 | 80.9% (inactive)
31 | CC(CCCC(=O)O)c1ccoc1 (stereo not given) | 109% (inactive)
32 | Cc1cn(-c2cc(NC(=O)c3ccc(C)c(Nc4nccc(-c5cccnc5)n4)c3)cc(C(F)(F)F)c2)cn1 | 42.6% (inactive)
33 | O=c1nc2c(-c3nc4ccccc4s3)n[nH]n2c2sc3c(c12)CCCC3 | 94% (inactive)
34 | CCN1CCN(c2cc(C)nc(N(CCCNc3ccnc4cc(Cl)ccc34)Cc3ccc4c(c3)OCO4)n2)CC1 | 9.03% (active)
35 | O=C(NOCCO)c1cc(CN2OCCCC2=O)c(F)c(F)c1Nc1ccc(I)cc1F | 52.1% (inactive)
36 | CCCCN1C(=O)c2cccc3c(-c4ccc5c(c4)ncn5C4CCCCC4)ccc(c23)C1=O | 89.9% (inactive)
37 | NS(=O)(=O)c1ccc(CCN2C(=O)/C(=C\c3ccc(Cl)cc3)C=C2c2ccc3ccccc3c2)cc1 | 83.7% (inactive)
38 | C[C@@H](NC(=O)c1ncnc(N)c1Cl)c1ncc(C(=O)Nc2cc(C(F)(F)F)c(Cl)cn2)s1 | 64.5% (inactive)
39 | CN1C/C=C\CCOc2cccc(c2)-c2ccnc(n2)Nc2cccc(c2)C1 | -22.4% (active)
40 | COc1ccc(-c2cnc(-c3ccc(Cl)cc3)[nH]2)cc1OC | 98.9% (inactive)
